Our source for the outcome and AC50 values is PubChem BioAssay (EPA / NIEHS).

The structures appear in SMILES notation. Calls of active or inactive are those of the source. How the source made its calls: active means hit-call score of the fitted dose curve at least 0.9, where 1 is the maximum; inactive means score below 0.9.

The test can be described thus: CCTE_Deisenroth_5AR_NBTE_acceptor: CCTE's 5alpha-reductase NanoBRET Target Engagement Assay - Autofluorescence Screen, Deisenroth Lab (AID 2284321).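 Further: compound fluorescence in the acceptor channel under 460 nm excitation flags autofluorescence artifacts.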 The settings on record: actives raise or lower the signal. As to the method: CCTE_Deisenroth_5AR NBTE (5alpha-reductase NanoBRET Target Engagement Assay) is a cell-based, single-readout assay that uses HEK293T, a human kidney cell line, with measurements taken at 5 hours after chemical dosing in a 384 well plate. This assay includes a primary and secondary screen as well as an autofluorscence screen.CCTE_Deisenroth_5AR NBTE_acceptor is one of four assay components measured from the CCTE_Deisenroth_5AR NBTE assay. It is designed to make measurements of resonant fluorescence generated by bioluminescent energy transfer to a target fluorophore, as detected by fluorescence intensity emission signals using spectrometry technology.Data from the assay component CCTE_Deisenroth_5AR NBTE_acceptor was analyzed into 1 assay endpoint. This assay endpoint, CCTE_Deisenroth_5AR NBTE_acceptor, was analyzed with bidirectional fitting relative to DMSO as the negative control and baseline of activity. Using a type of inducible reporter, gain or loss-of-signal activity can be used to understand changes in the acceptor fluorescence as related to 5alpha-reductase catalytic function. Furthermore, this assay endpoint can be referred to as a secondary readout, because this assay has produced multiple assay endpoints where this one serves an artifact detection function.
Chemicals from the blinded ToxCast library were diluted 1000-fold in DMSO to an assumed nominal concentration of 100 uM. Samples were scanned in three independent runs (n=3) on a multi-mode plate reader at a fixed excitation wavelength of 460 nm with emission filter set at […]. For reference, tracer was included at DMSO-solubilized concentrations of 100 uM (the top tested concentration for each test chemical) and 600 nM (the final working concentration of the tracer probe).
Regarding `CC(C)(C)NC(=O)[C@H]1CC[C@H]2[C@@H]3CC[C@H]4NC(=O)C=C[C@]4(C)[C@H]3CC[C@]12C`, the result was inactive. On the same count and under the same terms, the value for `C=CCOC(=O)c1ccc(C(=O)OCC=C)c(C(=O)OCC=C)c1` was “inactive”. The same measure, in the same setting: the value for `Oc1ccc(-c2ccccc2)c(Cl)c1` was “inactive”. On to `CCCCCCCCCC[N+](C)(CCCCCCCCCC)CCC[Si](OC)(OC)OC`, for which the AC50 is 33.4 µM (active).

With `CCCCCCCCCCCCc1ccc(O)cc1`, the outcome was inactive. On the same count and under the same terms, then `O=C(O)CCC(=O)O`, with “inactive”; and `O=S(=O)(O)c1ccc(N=Nc2c(O)ccc3ccccc23)cc1`, with “inactive”. On to `CC1=NN(c2ccc(S(=O)(=O)O)cc2)C(=O)C1N=Nc1ccccc1` (centres undefined), for which the result was inactive. Same read-out and setting: then `C=C[C@@]1(C)CC(=O)[C@]2(O)[C@@]3(C)[C@@H](O)CCC(C)(C)[C@@H]3[C@H](O)[C@H](OC(C)=O)[C@@]2(C)O1`, with “inactive”. The same measure, in the same setting: the value for `CCCCCCCCCCCCCC(=O)OC(C)C` was “inactive”.

Take `O=C(OCc1ccccc1)c1ccc(O)cc1`: the molecule was called inactive. Turning to `CN(C)c1ccc2nc3ccc(=[N+](C)C)cc-3sc2c1`, the AC50 was 10 µM (active).

`COc1ccc(-c2coc3cc(O)cc(O)c3c2=O)cc1`: the outcome was inactive. On the same count and under the same terms, the value for `CCCCCCCCCCCC(=O)N(C)CC(=O)O` was “inactive”.

As usually defined, the AC50 is the concentration giving half of the maximal activity seen.
